# Results from PubChem BioAssay AID1851 (National Center for Advancing Translational Sciences (NCATS), 2009).
# Several values for one entry are separate records, joined by “and”; a condition that tells them apart may be missing. Equal values may be shown once. About 5,100 (32%) of roughly 16,000 compounds were called active. Inconclusive results (about 25%) are left out. The call rests on the fitted dose curve; in most records, active means well fitted curve in the direction sought with a large enough effect; inconclusive means small, poorly fitted or top-dose-only effect, or effect the other way; inactive means no such curve, though single readings can be large or run the other way. Some of the results follow. More than one record can exist for a structure, and the calls need not agree.
# Target: Cytochrome P450 3A4 (Homo sapiens) (UniProt P08684)
# Experiment: Cytochrome panel assay with activity outcomes
# Settings: recombinant CYP, pro-luciferin dealkylation, luminescence, p450-cyp3a4; series mostly up to 57.1 µM
# On the % scale 0 is the no-effect control and ±100 the full control effect.
# Sequence of Cytochrome P450 3A4 (Homo sapiens) (P08684 whole entry, looked up): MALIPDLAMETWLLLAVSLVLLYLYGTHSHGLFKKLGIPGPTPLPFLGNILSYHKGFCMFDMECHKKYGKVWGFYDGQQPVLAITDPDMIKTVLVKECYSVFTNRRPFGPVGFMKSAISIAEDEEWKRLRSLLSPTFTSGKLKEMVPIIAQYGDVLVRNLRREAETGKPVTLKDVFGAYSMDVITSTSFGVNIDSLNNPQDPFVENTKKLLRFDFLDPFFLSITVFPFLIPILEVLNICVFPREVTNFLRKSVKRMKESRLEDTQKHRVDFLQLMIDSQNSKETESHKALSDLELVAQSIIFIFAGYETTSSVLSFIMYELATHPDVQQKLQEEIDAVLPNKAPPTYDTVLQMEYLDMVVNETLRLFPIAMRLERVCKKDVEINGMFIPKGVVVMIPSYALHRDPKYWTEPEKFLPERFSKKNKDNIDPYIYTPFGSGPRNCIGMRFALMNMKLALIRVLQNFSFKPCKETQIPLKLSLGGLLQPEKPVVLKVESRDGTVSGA
Structure (SMILES),"activity, negative = inhibition",AC50
CC[C@H]1CN2CCc3cc(OC)c(OC)cc3[C@H]2C[C@@H]1C[C@H]1NCCc2c1[nH]c1ccc(O)cc21,-8.94% [at 11.4 µM] (inactive),–
N[C@@H](Cn1cc(I)c(=O)[nH]c1=O)C(=O)O,inactive,–
C[N+]1(C)[C@@H]2CC(OC(=O)[C@@H](CO)c3ccccc3)C[C@@H]1[C@H]1O[C@H]12 (some centres not stated),2.59% [at 11.4 µM] (inactive),–
CC(C)c1ccc2c(c1)c(SC(C)(C)C)c(CC(C)(C)C(=O)O)n2Cc1ccc(Cl)cc1,–,20 µM (active)
CNC(=O)OCC[N+](C)(C)C,inactive,–
COc1cccc(-n2c(O)c(C=NCCN3CCOCC3)c(=O)[nH]c2=O)c1,inactive,–
CCOP(=O)(OCC)C(NC(C)=O)C(Cl)(Cl)Cl (configuration not stated),inactive,–
c1cncc(CNc2cc(-c3ccc4c(c3)OCO4)ncn2)c1,–,0.794 µM (active)
CCCc1nc2ccccc2c(=O)n1-c1ccc(OC)cc1,–,15.8 µM (active)
CC[C@]1(C2=NCCN2)Cc2ccccc2O1,inactive,–
CC(C)CN1CCC2(CC1)CCN(C(=O)Oc1ccccc1)CC2,inactive,–
C[C@@H](Cc1cccc(C(F)(F)F)c1)NCCCc1ccccc1,–,5.01 µM (active)
COc1cc2cc(c1Cl)N(C)C(=O)C[C@H](OC(=O)C(C)C)[C@]1(C)O[C@@H]1[C@@H](C)[C@H]1C[C@](O)(NC(=O)O1)[C@@H](OC)/C=C\C=C(\C)C2,-29.4% [at 11.4 µM] (inactive),–
c1cncc(CNCCN2CCNCC2)c1,-5.07% [at 11.4 µM] (inactive),–
COc1cc(CCN)c(OC)c(OC)c1,-5.19% [at 11.4 µM] (inactive),–
CC(=O)c1ccc2c(c1)N(CCCN(C)C)c1ccccc1S2,inactive,–
Cn1c(=O)c2[nH]cnc2n(C)c1=O,inactive,–
CC(C)Oc1cc(-n2c(=S)[nH]c3ccccc3c2=O)c(Cl)cc1Cl,–,3.16 µM (active)
O=C(CNS(=O)(=O)c1cccs1)N1CCC2(CC1)OCCO2,inactive,–
CCC1C(=O)OCC1Cc1cncn1C (configuration not stated),–,15.8 µM (active)
C[C@]12CC[C@H]3c4ccc(O)cc4CC[C@@H]3[C@H]1CC[C@@H]2OC(=O)CCc1ccccc1,-2.52% [at 11.4 µM] (inactive),–
Cc1nc(N)sc1CCN,inactive,–

Structure (SMILES),"activity, negative = inhibition",AC50
COC(=O)c1c(C)ccc2c(O)c3c(cc12)C(=O)c1c2c(cc(O)c1C3=O)[C@@]1(C)O[C@@](C)(O2)[C@@H](O)[C@H](N(C)C)[C@H]1O,-1.78% [at 11.4 µM] (inactive),–
CC(C)[C@@]1(NC(=O)[C@@H]2C[C@H]3c4cccc5[nH]cc(c45)C[C@@H]3N(C)C2)O[C@]2(O)[C@H]3CCCN3C(=O)CN2C1=O,inactive,–
O=C1C2CCN(CC2)C1(CO)CO,inactive,–
CCC(=O)O[C@@](Cc1ccccc1)(c1ccccc1)[C@@H](C)CN(C)C,–,5.01 µM (active)
C/C=C1\C[C@H](C)[C@@](O)(CO)C(=O)OCC2=CCN3CC[C@@H](OC1=O)[C@@H]23,inactive,–
C[C@]12CC[C@@H]3[C@H](CCC4=CC(=O)CC[C@]43C)[C@]1(O)CC[C@@]2(O)C(=O)CO,-0.348% [at 11.4 µM] (inactive),–
Cc1cc(NC(=O)CCC(=O)N2CCC3(CC2)OCCO3)no1,inactive,–
CN1CCc2nc3ccc(F)cc3c(C(N)=O)c2C1,inactive,–
NCCc1ccc(S(=O)(=O)F)cc1,inactive,–
COc1ccc(C(=O)NC2CC3CCCC(C2)N3CC(C)C)cc1OC (configuration not stated),inactive,–
C[C@H]1CC[C@]2(OC1)O[C@@H]1C[C@@H]3[C@@H]4CC[C@H]5C[C@@H](O)CC[C@]5(C)[C@@H]4CC(=O)[C@@]3(C)[C@H]1[C@@H]2C,-5.6% [at 25.6 µM] (inactive),–
CCOP(=O)(CN(CC)CCNP(=O)(OCC)OCC)OCC,10.5% [at 2.29 µM] (inactive),–
ClCCNc1nc2ccc(Cl)cc2[nH]1,inactive,–
CS(=N)(=O)CC[C@H](N)P(=O)(O)O (some centres not stated),1.43% [at 11.4 µM] (inactive),–
c1ccc2cc(CC3=NCCN3)ccc2c1,inactive,–
CN(C)[C@@H]1C(=O)C(C(N)=O)=C(O)[C@]2(O)C(=O)C3=C(O)c4c(O)cccc4[C@](C)(O)[C@H]3C[C@@H]12,-3.93% [at 11.4 µM] (inactive),–
Fc1ccc(CCNCc2ccc(Cl)c(Cl)c2)cc1,-18.5% [at 2.29 µM] (inactive),–
C[C@@H]1O[C@H](O[C@@H]2C[C@@H](O)[C@]3(CO)[C@H]4[C@H](O)C[C@]5(C)[C@@H](C6=CC(=O)OC6)CC[C@@]5(O)[C@@H]4CC[C@]3(O)C2)[C@@H](O)[C@H](O)[C@H]1O,inactive,–
CCc1ccc(CCN2CCCCC2)nc1,-16.1% [at 11.4 µM] (inactive),–
CCCN(C/C=C\I)[C@@H]1CCc2ccc(O)cc2C1,inactive,–
CCNC[C@H](O)c1cccc(O)c1,inactive,–
CCN1CCN(S(=O)(=O)c2ccc(Cl)nc2)CC1,inactive,–

Structure (SMILES),"activity, negative = inhibition",AC50
Oc1ccc(-c2nc(-c3ccc(F)cc3)c(-c3ccncc3)[nH]2)cc1,–,0.501 µM (active)
N=C(N)SCc1ccc(Cl)c2ccccc12 (tested in a mixture with another compound),-2.18% [at 11.4 µM] (inactive) and 15.2% [at 11.4 µM] (inactive),–
CC[C@@H](CO)Nc1nc(NCc2ccccc2)c2ncn(C(C)C)c2n1,–,12.6 µM (active)
C=C[C@]12CN(C)[C@H]3C1[C@@]1(C(=O)Nc4ccccc41)[C@H]1C[C@H]2[C@H]3CO1,-22.4% [at 25.6 µM] (inactive),–
NC(=O)CN1C[C@@H](O)CC1=O,inactive,–
COc1cc2c(cc1O)C[C@@H]1c3c(cc(O)c(OC)c3-2)CCN1C,-12.7% [at 11.4 µM] (inactive),–
Cc1nccc2c1[nH]c1ccccc12,–,inactive and 3.98 µM (active)
CC(C)CCn1c(N)c(C(=O)NCc2cccs2)c2nc3ccccc3nc21,-19.7% [at 2.29 µM] (inactive),–
C[C@H](N)c1cccc(Cl)c1Cl,–,25.1 µM (active)
CN(C)CCN(C)CCc1ccc(Cl)c(Cl)c1,inactive,–
C=CCn1c(O)c(C(C)=NCCCN2CCOCC2)c(=O)[nH]c1=O,inactive,–
CN1C(=O)COc2c(C(=O)N[C@@H]3CN4CCC3CC4)cc(Cl)cc21,inactive,–
CC[N+](CC)(CC)CCOc1cccc(OCC[N+](CC)(CC)CC)c1OCC[N+](CC)(CC)CC,2.58% [at 25.6 µM] (inactive),–
CN1C(=O)C(=Cc2ccc(N3CCCCC3)o2)C(=O)N(C)C1=S,inactive,–
C#C[C@@]1(O)CC[C@@H]2[C@@H]3CCC4=CC(=O)CC[C@@]4(C)[C@H]3CC[C@]21C,-13.5% [at 25.6 µM] (inactive),–
CCCN(CCC)[C@@H]1CCc2ccc(O)cc2C1,inactive,–
NC(=NCc1ccc(Cl)cc1)SCCCc1cnc[nH]1,–,1.58 µM (active)
CC(C)c1ccc(C(c2c(O)c3ccccc3oc2=O)c2c(O)c3ccccc3oc2=O)cc1,-28.5% [at 11.4 µM] (inactive),–
C[N+](C)(C)CC#CCN1CCCC1=O,inactive,–
S=C=Nc1cccc(C2(N3CCCCC3)CCCCC2)c1,–,15.8 µM (active)
CCCC[N+]12CCC(CC1)C(C(=O)c1cccs1)C2 (configuration not stated),inactive,–
C=C1[C@@H]2C[C@@]3([C@H]1O)[C@H]1C[C@@H]4[C@@]5(C)CC[C@H](O)[C@]4([C@H]1N(CC)C5)[C@H]3C[C@H]2O,-1.02% [at 25.6 µM] (inactive),–

Structure (SMILES),"activity, negative = inhibition",AC50
CC[C@@H](CO)NC(=O)[C@H]1C=C2c3cccc4c3c(cn4C)C[C@H]2N(C)C1,inactive,–
CC(NCc1ccc(Cl)cc1)C(O)c1ccccc1 (configuration not stated),inactive,–
CC[C@H](CO)NC(=O)[C@@H]1C=C2c3cccc4c3c(cn4C)C[C@@H]2N(C)C1,inactive,–
COCCCN1Cc2ccccc2C1=N,inactive,–
C=C[C@H]1CN2CC[C@@H]1C[C@H]2[C@@H](O)c1ccnc2ccccc12,inactive,–
CN(C)c1ccc(NC(=O)CN2C(=O)CN=C(c3ccccc3)c3ccccc32)cc1,–,4.47 µM (active)
CCN1C[C@@]2(COC)CC[C@H](O)[C@@]34[C@@H]2C[C@@H]([C@@H]13)[C@]1(O)C[C@@H](OC)C2C[C@H]4[C@H]1[C@H]2OC(C)=O,inactive,–
CN(C)CCCNc1c2c(nc3ccc(Cl)cc13)CCCC2,0.971% [at 11.4 µM] (inactive),–
CCN1CCN(Cc2cc(OC)c(OC)cc2[N+](=O)[O-])CC1,inactive,–
COc1cc(/C=N/NC(=O)CN2CC(c3ccccc3)CC2=O)ccc1OC(=O)N(C)C (configuration not stated),inactive,–
COc1ccc(C[C@H]2NC[C@H](O)[C@@H]2OC(C)=O)cc1,inactive,–
C[N+]1(C)CCO[C@](O)(c2ccc(-c3ccc([C@]4(O)C[N+](C)(C)CCO4)cc3)cc2)C1,inactive,–
O=C1c2cc([N+](=O)[O-])ccc2-c2ccc3c4ccc5c6c(ccc(c7ccc1c2c73)c64)C(=O)c1cc([N+](=O)[O-])ccc1-5,-21% [at 11.4 µM] (inactive),–
C[N+](C)(C)CCCCCCCCCC[N+](C)(C)C,inactive,–
CCCCc1nc2ccccc2c(=O)n1-c1ccccc1[N+](=O)[O-],–,15.8 µM (active)
CO[C@H]1[C@H](O)[C@H](O[C@@H]2[C@H](Oc3cccc4c(O)c5c(=O)oc6ccc(C)c7c(=O)oc(c34)c5c67)O[C@@H](C)[C@H](O)[C@H]2O)O[C@@H](C)[C@@H]1O,-7.43% [at 11.4 µM] (inactive),–
Cn1ccnc1,inactive,–
CC(C)[C@@H]1CN[C@H](C(=O)O)[C@@H]1CC(=O)O,inactive,–
Oc1cccc2cccnc12,-3.42% [at 11.4 µM] (inactive),–
Cc1ccccc1-c1cncnc1NCCc1cnc[nH]1,–,0.631 µM (active)
FC(F)(F)c1nc2ccc(SSc3ccc4nc(C(F)(F)F)[nH]c4c3)cc2[nH]1,4.91% [at 11.4 µM] (inactive),–
